For three sequences, binding signal results are on record in article PMC7862700, “An all-to-all approach to the identification of sequence-specific readers for epigenetic DNA modifications on cytosine”.

Common to all, as to assay: DAPPL (digital affinity profiling via proximity ligation, sequencing); 10 mM Tris-HCl pH 7.5, 50 mM NaCl, 1 mM DTT, 4% glycerol, room temperature, 30 min; GST-TFs on glutathione beads, 16-mer random dsDNA library, 0.1% formaldehyde crosslink after washing; high values mean tight binding
Holding throughout (conditions): protein: recombinant; tags: N-terminal GST; dsDNA, one strand shown

The target in one assay is T1, ELK1 (Homo sapiens, UniProt P19419 1-428).
T1 sequence: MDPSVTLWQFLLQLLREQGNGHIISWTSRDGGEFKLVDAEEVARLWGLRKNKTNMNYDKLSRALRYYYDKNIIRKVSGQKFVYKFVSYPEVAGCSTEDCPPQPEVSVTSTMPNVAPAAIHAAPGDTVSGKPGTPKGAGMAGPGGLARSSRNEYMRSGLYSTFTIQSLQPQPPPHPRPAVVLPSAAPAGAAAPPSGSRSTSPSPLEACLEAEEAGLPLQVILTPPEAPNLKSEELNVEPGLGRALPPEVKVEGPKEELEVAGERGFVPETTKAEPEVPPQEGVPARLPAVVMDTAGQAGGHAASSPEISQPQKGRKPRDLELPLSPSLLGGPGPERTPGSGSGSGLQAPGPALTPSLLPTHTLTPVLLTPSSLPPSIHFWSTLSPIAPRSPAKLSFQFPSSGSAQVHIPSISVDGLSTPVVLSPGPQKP
Put shortly:
(§1)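 A tag-only sample was pooled with DNA-barcoded human transcription factors that had been expressed in yeast as GST fusions and captured on glutathione beads. The pools were incubated for 30 min at room temperature with 200 nmole of a random double-stranded 16-mer DNA library in Tris/NaCl/DTT/glycerol buffer, then washed, crosslinked with 0.1% formaldehyde, proximity-ligated (BsaI/T4 ligase, 1 h, 37 °C), PCR-amplified and sequenced on an Illumina NextSeq500. Binding signal is each hexamer's read frequency for a factor divided by its frequency for the tag-only sample.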

A further assay concerns the target T2, GABPA (Homo sapiens, UniProt Q06546 1-454).
T2 sequence: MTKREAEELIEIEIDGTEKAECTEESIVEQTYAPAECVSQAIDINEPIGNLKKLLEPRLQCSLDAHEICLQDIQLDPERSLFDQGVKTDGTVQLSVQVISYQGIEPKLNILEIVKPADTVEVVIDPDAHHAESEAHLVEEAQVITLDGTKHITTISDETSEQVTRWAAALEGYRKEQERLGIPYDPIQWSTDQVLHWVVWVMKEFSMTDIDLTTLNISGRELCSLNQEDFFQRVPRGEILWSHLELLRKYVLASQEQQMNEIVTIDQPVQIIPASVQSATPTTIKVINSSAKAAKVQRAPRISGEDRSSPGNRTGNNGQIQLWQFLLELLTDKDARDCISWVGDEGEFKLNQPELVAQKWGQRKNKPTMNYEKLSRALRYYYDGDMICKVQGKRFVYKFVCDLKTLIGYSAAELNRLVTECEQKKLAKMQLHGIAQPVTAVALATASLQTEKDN
A digest of the protocol:
as §1

A further assay concerns the target T3, ERG (Homo sapiens, UniProt P11308 1-479).
T3 sequence: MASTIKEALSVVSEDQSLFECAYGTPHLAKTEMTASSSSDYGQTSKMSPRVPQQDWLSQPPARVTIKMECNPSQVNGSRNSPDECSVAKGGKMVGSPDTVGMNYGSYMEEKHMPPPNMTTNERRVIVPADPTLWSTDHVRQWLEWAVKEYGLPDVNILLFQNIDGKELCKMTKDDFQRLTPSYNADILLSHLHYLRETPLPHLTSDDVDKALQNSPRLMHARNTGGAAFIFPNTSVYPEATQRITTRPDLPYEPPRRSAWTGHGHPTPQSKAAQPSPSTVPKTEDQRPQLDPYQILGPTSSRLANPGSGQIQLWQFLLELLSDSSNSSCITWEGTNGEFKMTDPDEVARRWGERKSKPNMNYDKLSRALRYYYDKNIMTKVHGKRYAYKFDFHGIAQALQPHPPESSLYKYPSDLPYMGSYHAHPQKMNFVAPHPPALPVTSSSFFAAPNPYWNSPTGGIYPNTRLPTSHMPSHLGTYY
Put shortly:
as §1

The target of the next assay is ELF1 (Homo sapiens, UniProt P32519 1-619). Put shortly:
as §1

For the next assay, the target named is T4, EHF (Homo sapiens, UniProt Q9NZC4 1-300).
T4 sequence: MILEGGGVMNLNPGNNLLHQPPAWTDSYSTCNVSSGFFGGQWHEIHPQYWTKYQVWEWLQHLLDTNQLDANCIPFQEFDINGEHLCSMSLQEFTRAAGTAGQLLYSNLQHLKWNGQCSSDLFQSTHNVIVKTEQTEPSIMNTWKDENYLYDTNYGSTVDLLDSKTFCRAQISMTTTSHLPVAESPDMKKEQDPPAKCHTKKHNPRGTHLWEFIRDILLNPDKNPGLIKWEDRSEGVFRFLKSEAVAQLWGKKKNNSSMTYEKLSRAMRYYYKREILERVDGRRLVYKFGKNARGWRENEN
A digest of the protocol:
as §1

The target in a further assay is SPIB (Homo sapiens, UniProt Q01892 1-262). Put shortly:
as §1

In a further assay the target is T5, ELK3 (Homo sapiens, UniProt P41970 1-407).
T5 sequence: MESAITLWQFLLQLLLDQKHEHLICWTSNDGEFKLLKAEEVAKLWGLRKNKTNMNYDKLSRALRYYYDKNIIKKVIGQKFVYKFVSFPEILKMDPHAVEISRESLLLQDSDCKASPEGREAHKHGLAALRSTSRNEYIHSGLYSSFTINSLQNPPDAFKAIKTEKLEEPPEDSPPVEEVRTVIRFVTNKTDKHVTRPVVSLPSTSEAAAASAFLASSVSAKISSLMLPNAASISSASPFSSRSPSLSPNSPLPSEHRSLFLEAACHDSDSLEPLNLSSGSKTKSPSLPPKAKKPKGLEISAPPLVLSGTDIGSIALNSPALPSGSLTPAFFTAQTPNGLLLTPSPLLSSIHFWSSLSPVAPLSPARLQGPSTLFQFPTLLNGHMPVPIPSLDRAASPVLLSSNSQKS
A digest of the protocol:
as §1

For the next assay, the target named is ETV5 (Homo sapiens, UniProt P41161 1-510). Put shortly:
as §1

Another assay has as its target T6, SPIC (Homo sapiens, UniProt Q8N5J4 1-248).
T6 sequence: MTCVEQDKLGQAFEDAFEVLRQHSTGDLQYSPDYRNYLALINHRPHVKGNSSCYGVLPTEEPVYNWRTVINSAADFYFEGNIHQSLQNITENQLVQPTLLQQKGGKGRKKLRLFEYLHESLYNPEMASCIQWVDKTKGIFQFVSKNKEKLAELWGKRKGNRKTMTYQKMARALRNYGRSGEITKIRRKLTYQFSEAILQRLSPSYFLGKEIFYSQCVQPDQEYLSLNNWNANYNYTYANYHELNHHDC
A digest of the protocol:
as §1

For another assay, the target named is ELF4 (Homo sapiens, UniProt Q99607 1-663). Put shortly:
as §1

In another assay the target is T7, ELF3 (Homo sapiens, UniProt P78545 1-371).
T7 sequence: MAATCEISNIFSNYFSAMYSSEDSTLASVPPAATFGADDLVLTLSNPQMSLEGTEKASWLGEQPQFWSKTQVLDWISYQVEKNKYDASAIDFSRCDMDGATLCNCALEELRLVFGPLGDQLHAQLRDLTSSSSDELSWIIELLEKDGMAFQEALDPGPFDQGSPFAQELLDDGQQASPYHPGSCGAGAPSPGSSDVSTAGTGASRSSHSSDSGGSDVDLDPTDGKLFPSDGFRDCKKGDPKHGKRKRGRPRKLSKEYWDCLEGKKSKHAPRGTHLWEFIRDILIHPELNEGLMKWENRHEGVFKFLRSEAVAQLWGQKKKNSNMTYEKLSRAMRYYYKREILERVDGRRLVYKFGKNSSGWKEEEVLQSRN
Put shortly: as §1

A further assay has as its target ETV1 (Homo sapiens, UniProt P50549 1-477). A digest of the protocol:
as §1

The target in another assay is T8, ERF (Homo sapiens, UniProt P50548 1-548).
T8 sequence: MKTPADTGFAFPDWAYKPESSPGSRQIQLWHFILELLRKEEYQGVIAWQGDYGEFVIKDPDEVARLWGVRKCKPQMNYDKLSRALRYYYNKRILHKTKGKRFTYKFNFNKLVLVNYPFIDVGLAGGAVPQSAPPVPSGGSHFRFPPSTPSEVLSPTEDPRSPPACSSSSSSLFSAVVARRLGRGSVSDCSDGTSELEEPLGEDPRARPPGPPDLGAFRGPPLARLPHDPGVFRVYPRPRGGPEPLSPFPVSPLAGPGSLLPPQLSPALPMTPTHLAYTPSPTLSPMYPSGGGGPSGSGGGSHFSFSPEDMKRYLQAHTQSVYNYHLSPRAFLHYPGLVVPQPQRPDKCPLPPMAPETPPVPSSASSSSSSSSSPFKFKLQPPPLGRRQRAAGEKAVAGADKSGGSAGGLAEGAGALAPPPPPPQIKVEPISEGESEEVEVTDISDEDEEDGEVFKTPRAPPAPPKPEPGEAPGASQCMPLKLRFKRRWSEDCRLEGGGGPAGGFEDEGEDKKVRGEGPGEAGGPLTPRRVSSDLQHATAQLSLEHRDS
A digest of the protocol:
as §1

Another assay concerns the target T9, ETV3L (Homo sapiens, UniProt Q6ZN32 1-361).
T9 sequence: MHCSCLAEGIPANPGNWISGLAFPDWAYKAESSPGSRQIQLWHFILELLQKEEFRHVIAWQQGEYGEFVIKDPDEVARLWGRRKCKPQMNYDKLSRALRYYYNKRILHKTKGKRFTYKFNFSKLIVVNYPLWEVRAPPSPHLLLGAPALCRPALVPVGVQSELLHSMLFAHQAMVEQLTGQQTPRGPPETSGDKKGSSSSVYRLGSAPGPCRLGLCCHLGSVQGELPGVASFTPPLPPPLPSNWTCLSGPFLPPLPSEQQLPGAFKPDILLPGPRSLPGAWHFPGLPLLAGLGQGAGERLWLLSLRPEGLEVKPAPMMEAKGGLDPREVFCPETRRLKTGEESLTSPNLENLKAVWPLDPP
A digest of the protocol: as §1

The target of a further assay is T10, SPDEF (Homo sapiens, UniProt O95238 1-335).
T10 sequence: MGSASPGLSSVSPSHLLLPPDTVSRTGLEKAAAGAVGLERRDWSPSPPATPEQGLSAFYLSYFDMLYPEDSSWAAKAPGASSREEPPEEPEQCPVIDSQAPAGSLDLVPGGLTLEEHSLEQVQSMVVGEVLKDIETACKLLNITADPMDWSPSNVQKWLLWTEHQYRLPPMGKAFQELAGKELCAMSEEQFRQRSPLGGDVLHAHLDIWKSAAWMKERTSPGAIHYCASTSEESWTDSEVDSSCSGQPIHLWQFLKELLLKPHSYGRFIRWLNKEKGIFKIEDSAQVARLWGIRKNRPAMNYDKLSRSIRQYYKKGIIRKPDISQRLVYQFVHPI
Put shortly:
as §1

In another assay the target is T11, ETV7 (Homo sapiens, UniProt Q9Y603 1-341).
T11 sequence: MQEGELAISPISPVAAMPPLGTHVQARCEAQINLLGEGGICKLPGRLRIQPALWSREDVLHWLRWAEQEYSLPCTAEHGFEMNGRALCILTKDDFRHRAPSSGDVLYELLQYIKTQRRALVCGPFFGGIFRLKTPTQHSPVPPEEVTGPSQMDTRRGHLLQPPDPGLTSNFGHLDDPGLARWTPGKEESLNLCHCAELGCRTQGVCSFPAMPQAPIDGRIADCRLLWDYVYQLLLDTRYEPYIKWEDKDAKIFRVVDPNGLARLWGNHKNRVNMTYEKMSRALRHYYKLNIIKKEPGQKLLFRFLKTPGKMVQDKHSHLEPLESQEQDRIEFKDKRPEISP
A digest of the protocol:
as §1

The target in a further assay is T12, ETV3 (Homo sapiens, UniProt P41162-2 1-143).
T12 sequence: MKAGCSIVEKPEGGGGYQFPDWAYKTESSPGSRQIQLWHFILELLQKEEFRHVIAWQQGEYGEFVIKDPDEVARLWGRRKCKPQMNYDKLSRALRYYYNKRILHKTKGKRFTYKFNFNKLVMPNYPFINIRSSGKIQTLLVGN
Put shortly:
as §1

For a further assay, the target named is ETV6 (Homo sapiens, UniProt P41212 1-452). A digest of the protocol:
as §1

Chain of ETV5 (P41161 whole entry): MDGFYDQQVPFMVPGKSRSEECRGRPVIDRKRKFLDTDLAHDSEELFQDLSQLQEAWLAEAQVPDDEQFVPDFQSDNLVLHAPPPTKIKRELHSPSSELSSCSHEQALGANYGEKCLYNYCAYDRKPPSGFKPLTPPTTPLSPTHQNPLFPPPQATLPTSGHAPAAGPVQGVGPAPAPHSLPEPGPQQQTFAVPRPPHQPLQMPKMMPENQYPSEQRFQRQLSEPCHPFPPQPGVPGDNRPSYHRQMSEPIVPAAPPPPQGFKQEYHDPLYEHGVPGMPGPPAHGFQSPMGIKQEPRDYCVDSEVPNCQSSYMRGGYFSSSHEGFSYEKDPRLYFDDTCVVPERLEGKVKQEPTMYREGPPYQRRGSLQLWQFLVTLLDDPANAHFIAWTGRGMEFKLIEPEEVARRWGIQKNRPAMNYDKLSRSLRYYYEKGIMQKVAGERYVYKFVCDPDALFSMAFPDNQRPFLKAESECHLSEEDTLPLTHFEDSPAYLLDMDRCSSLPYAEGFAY
Chain of SPIB (Q01892 whole entry): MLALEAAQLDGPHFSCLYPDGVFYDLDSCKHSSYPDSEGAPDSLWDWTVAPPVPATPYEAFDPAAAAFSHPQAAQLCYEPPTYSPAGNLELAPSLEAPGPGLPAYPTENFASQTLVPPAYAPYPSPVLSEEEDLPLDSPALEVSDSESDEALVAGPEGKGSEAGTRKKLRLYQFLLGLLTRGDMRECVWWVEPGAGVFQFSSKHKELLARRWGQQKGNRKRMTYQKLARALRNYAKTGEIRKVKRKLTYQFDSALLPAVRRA
Chain of ETV1 (P50549 whole entry): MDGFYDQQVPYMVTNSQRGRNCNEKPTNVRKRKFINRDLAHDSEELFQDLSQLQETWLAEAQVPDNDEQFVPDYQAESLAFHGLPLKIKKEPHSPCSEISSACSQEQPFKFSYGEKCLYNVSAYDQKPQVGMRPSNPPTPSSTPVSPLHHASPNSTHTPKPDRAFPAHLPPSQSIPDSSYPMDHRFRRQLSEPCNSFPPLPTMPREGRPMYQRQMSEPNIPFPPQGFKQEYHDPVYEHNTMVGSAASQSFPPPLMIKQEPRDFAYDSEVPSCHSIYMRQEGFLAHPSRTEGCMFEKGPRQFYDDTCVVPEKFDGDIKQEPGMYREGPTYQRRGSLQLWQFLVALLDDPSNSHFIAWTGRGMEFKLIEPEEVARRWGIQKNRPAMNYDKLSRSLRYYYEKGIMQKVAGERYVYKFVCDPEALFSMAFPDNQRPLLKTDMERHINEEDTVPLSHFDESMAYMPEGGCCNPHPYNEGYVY
Chain of ETV6 (P41212 whole entry): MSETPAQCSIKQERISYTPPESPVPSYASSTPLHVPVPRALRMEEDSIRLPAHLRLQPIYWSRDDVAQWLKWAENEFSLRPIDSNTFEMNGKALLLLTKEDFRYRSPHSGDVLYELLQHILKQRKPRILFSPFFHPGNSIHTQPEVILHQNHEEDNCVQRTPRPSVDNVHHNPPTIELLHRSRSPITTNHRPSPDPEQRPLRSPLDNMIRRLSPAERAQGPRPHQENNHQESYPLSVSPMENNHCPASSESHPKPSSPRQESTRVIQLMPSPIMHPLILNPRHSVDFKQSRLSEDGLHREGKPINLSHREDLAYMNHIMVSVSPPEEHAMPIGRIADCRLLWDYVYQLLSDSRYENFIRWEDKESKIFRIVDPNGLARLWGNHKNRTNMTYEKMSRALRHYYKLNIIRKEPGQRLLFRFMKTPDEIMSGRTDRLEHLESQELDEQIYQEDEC
Chain of ELF1 (P32519 whole entry): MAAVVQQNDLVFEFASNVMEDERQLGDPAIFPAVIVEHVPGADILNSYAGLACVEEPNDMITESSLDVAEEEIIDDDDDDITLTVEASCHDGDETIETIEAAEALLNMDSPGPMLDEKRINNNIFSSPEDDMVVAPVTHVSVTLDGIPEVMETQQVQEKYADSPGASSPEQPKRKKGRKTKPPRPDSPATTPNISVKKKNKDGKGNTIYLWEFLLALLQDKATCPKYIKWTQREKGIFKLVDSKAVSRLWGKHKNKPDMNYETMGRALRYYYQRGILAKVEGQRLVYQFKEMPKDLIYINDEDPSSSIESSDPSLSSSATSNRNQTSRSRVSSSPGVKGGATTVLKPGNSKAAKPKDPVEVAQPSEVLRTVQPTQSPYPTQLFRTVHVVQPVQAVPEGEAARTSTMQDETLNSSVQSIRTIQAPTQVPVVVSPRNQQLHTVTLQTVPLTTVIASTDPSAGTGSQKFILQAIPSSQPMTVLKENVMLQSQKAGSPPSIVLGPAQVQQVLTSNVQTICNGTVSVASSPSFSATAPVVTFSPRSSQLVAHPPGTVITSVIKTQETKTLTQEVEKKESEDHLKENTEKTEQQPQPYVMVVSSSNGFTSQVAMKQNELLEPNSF
Chain of ELF4 (Q99607 whole entry): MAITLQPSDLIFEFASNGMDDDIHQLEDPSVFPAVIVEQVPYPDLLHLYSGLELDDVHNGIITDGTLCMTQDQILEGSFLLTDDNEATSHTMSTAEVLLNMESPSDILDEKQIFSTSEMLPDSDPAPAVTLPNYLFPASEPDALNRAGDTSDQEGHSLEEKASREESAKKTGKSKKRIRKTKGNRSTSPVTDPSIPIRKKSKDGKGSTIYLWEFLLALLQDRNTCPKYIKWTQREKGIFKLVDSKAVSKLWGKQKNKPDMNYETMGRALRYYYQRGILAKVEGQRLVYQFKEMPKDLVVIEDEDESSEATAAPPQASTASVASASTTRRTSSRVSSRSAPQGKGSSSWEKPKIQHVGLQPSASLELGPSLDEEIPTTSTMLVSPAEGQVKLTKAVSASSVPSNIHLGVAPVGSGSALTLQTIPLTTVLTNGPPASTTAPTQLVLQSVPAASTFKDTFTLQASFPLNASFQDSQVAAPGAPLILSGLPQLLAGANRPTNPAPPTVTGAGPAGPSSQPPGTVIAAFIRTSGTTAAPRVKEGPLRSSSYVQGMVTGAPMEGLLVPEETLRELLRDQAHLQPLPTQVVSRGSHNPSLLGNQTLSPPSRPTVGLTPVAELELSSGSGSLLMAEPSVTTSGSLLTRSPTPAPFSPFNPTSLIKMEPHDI

AGTCCC: the binding signal in the assay with ELK1 was 1.06 fold enrichment (6-mer frequency, TF over GST control); in the assay with GABPA, 1.03 fold enrichment (6-mer frequency, TF over GST control); in the assay with ERG it was 1.07 fold enrichment (6-mer frequency, TF over GST control); with ELF1 it was 1.08 fold enrichment (6-mer frequency, TF over GST control); with EHF, 1.01 fold enrichment (6-mer frequency, TF over GST control); in the assay with SPIB, 1.03 fold enrichment (6-mer frequency, TF over GST control). Also, the binding signal was 1.01 fold enrichment (6-mer frequency, TF over GST control) with ELK3; 1.04 fold enrichment (6-mer frequency, TF over GST control) in the assay with ETV5; 1.06 fold enrichment (6-mer frequency, TF over GST control) with SPIC; 1.06 fold enrichment (6-mer frequency, TF over GST control) with ELF4; 1.11 fold enrichment (6-mer frequency, TF over GST control) with ELF3; 1.11 fold enrichment (6-mer frequency, TF over GST control) in the assay with ETV1. Besides, the binding signal with ERF is 1.17 fold enrichment (6-mer frequency, TF over GST control); in the assay with ETV3L, 1.04 fold enrichment (6-mer frequency, TF over GST control); in the assay with SPDEF, 1.03 fold enrichment (6-mer frequency, TF over GST control); in the assay with ETV7, 1.07 fold enrichment (6-mer frequency, TF over GST control); in the assay with ETV3 it was 1.06 fold enrichment (6-mer frequency, TF over GST control).

With CGGCAA, the binding signal with ETV5 was 1.02 fold enrichment (6-mer frequency, TF over GST control); with ETV6, 1.02 fold enrichment (6-mer frequency, TF over GST control).

For GGATAC, the binding signal with ERG was 1.09 fold enrichment (6-mer frequency, TF over GST control); with EHF, 1.01 fold enrichment (6-mer frequency, TF over GST control); with SPIB, 1 fold enrichment (6-mer frequency, TF over GST control); in the assay with ETV5, 1.01 fold enrichment (6-mer frequency, TF over GST control); with ETV1 it was 1.06 fold enrichment (6-mer frequency, TF over GST control); in the assay with SPDEF it was 1.43 fold enrichment (6-mer frequency, TF over GST control). Besides, the binding signal in the assay with ETV3 was 1 fold enrichment (6-mer frequency, TF over GST control).
